Inhibition data for 37 compounds are collected here from PubChem BioAssay.

Values without a mark were called inactive. Active and inactive are the calls of the source.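 Rule for the calls, unless noted: active = mean inhibition above 46.5%, the solvent-only control mean plus 3 SD; inactive = the rest.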

Assay [1] concerns transactivating tegument protein VP16 (Human herpesvirus 1). The assay can be described thus: compounds suppressing VP16-driven luciferase signal – cell-based, luminescence, single concentration, counter-screen for SRC2 inhibitor project (AID 652007; in the data active = inhibition above about 36%). To be noted: cell-based VP16 transactivation luciferase reporter, at 8.9 µM, stronger effect = higher value.
Assay [2] deals with Nuclear receptor coactivator 2 (Homo sapiens) (UniProt Q15596). The assay can be described thus: inhibition of GAL4-SRC2 driven luciferase expression – cell-based, luminescence, HEK293, triplicate, confirmation (AID 652008).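 Note: 0% = DMSO-treated cells and 100% = Gossypol at 36 µM.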 To be noted: HEK293 GAL4-SRC2 luciferase reporter, at 8.9 µM, stronger effect = higher value. Background: Reporter assays use an easily measured gene product as a stand-in for the process of interest.
Chain of Nuclear receptor coactivator 2 (Homo sapiens) (Q15596 whole entry, looked up, the tested form may be a part): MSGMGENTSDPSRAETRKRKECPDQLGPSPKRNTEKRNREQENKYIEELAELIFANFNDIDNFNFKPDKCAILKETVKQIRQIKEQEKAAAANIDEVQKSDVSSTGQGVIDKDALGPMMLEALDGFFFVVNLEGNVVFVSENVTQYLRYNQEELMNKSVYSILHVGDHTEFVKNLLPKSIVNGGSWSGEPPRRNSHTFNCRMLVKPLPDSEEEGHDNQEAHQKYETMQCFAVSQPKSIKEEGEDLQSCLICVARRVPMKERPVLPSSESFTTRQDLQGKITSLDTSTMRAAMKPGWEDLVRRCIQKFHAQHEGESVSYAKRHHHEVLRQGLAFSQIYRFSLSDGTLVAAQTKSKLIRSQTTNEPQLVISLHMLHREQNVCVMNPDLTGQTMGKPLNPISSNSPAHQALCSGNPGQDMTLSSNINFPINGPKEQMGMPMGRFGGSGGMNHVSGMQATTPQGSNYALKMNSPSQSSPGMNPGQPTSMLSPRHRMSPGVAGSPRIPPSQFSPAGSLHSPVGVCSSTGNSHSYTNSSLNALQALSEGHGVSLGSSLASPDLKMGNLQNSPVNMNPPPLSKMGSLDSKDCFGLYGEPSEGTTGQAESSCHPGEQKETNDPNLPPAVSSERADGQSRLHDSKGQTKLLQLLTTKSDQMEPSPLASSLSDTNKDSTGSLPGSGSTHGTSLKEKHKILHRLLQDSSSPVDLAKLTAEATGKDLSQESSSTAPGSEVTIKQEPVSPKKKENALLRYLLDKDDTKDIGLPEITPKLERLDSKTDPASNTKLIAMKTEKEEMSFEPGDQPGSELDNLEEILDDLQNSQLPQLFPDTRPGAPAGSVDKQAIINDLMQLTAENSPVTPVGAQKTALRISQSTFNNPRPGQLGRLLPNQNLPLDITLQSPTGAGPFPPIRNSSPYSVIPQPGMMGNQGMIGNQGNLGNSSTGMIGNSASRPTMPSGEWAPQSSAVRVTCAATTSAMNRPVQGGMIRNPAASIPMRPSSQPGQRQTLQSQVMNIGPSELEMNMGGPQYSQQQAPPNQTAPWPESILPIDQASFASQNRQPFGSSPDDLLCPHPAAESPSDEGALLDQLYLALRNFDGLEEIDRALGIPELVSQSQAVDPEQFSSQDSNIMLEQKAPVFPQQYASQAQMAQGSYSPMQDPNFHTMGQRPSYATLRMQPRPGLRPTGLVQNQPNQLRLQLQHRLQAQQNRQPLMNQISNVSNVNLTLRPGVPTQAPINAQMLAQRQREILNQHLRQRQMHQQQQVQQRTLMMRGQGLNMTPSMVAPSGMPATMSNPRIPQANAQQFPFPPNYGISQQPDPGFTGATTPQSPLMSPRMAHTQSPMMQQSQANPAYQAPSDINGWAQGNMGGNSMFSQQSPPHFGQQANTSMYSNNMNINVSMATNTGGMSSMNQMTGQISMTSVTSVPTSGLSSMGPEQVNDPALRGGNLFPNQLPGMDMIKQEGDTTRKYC

`O=C(CCCN1C(=O)/C(=C/c2cccs2)SC1=S)Nc1ccccn1`: the inhibition (commonly the relative decrease from the control value, in per cent) was 12.4% in assay [1] and 10.9% in assay [2].
For `Nn1c(SCC(=O)Nc2cc(C(F)(F)F)ccc2Cl)nncc1=O` the same measures were 3.78% and -1.26%.
For `O=C(O)CCC(=O)Nc1ccc(NC(=O)c2ccc(Cl)cc2Cl)c(Cl)c1`, in that order: -5.8% and -2.71%.
As to `CN(C)Cc1ccc(-c2nc3cccc4c3n2CCNC4=O)cc1`, the inhibition in assay [1] was -27.9%; in assay [2], 6.56%.
For the compound `CC1CCc2nc(N)c(C#N)c(-c3cccn3C)c2C1` (centres undefined), the results for the inhibition in assay [1] and in assay [2] were 15.5% and 15.7%, respectively.
For the compound `CC(C)(C)c1ccc(-c2noc(CCC(=O)NCc3ccco3)n2)cc1`, the inhibition in assay [1] is 40.9% (active); in assay [2], 59.5% (active).
For `COc1ccc(OC)c(S(=O)(=O)Nc2ccc3c(c2)OCCO3)c1` the same measures were -22.5% and 21.2%.
For `COc1ccc(-n2c(SCC(=O)NN=Cc3c(O)ccc4ccccc34)nnc2-c2ccc(C(C)(C)C)cc2)cc1` the same measures were -13% and 30.7%.
For `Cc1ccccc1N(Cc1cc(=O)[nH]c2ccccc12)C(=O)CCl`, in that order: 44.6% (active) and 76.7% (active).
`CCOC(=O)COc1ccc(S(=O)(=O)N2CCN(c3ccc(OC)cc3)CC2)cc1`: the inhibition in assay [1] is 3.67%; in assay [2], -1.53%.
Turning to `O=C(CCCN1C(=O)/C(=C/c2ccccc2Cl)SC1=S)Nc1ccccn1`, the figures for the inhibition in assay [1] and in assay [2] were 25.5% and 43.8%, respectively.
For `Cc1ccc(N(C(=O)CCl)C(C(=O)NC2CCCCC2)c2cccnc2)cc1C` (centres undefined), in that order: 55.2% (active) and 61.7% (active).
For `CC(C)(C)c1ccc(-c2noc(CCC(=O)NCC3CCCO3)n2)cc1` (centres undefined), in that order: 42.1% (active) and 67.2% (active).
For `Nc1n[nH]c2c1C1(CCCC1)Cc1ccccc1-2` the same measures were 1.41% and 10%.
For the compound `CC(C)(C)n1nc2c(c1NC(=O)c1cc([N+](=O)[O-])ccc1Cl)CS(=O)(=O)C2`, the inhibition in assay [1] was 25.2%; in assay [2], 47.5% (active).
For `CCOc1ccc(-c2nc(CSCC(=O)NCc3ccco3)c(C)o2)cc1` the same measures were -11.2% and 37%.
For `C[N+]1(CC2COC3(CCCCC3)O2)CCCC1` (centres undefined) the same measures were -9.45% and -21.5%.
`CCc1ccc(/C=C2\SC(=S)N(CCC(=O)Nc3cc(C)on3)C2=O)cc1`: the inhibition was -41% in assay [1] and 16.6% in assay [2].
For `N=c1c2c3c(sc2ncn1N)CCCCC3` the same measures were 2.99% and -23.5%.
For `NS(=O)(=O)c1ccc(NC(=O)COc2ccc(C(=O)c3ccc(F)cc3)cc2)cc1` the same measures were -1.97% and -2.94%.
For `CN=C1CC(SC)=C1c1ccc(C)cc1`, in that order: -10.3% and 1.69%.
For the compound `COCCn1c(SCC(=O)/C=C2\N(C)c3ccccc3C2(C)C)nnc1-c1ccncc1`, the inhibition in assay [1] is -4.56%; in assay [2], 8%.
For `O=C(NC(=S)Nc1cccc2cc(O)ccc12)c1ccccc1Br`, in that order: 2.57% and -14.4%.
For `O=C(Nc1ccc2c(c1)OCCO2)c1ccc(Br)c(S(=O)(=O)N2CCOCC2)c1` the same measures were -39.8% and 45.5%.
For `CCOc1ccc(-n2nc3ccc(N)cc3n2)cc1` the same measures were -14.3% and 66% (active).
With `CC(=O)OC1CCC2(C)C(CCC3C4CC=C(C(C)=O)C4(C)OC(=O)CC32)C1` (centres undefined), the inhibition in assay [1] is 20.8%; in assay [2], 16.1%.
As for `CCOC(=O)c1c(NC(=O)/C=C/C(=O)O)sc(C)c1-c1ccc(C(C)(C)C)cc1`, the figures for the inhibition in assay [1] and in assay [2] were 32.9% and 17.2%, respectively.
For `O=c1cc(-c2ccc(O)cc2)oc2ccc3ccccc3c12` the same measures were 5.39% and 50.8% (active).
For `Cc1ccc(NC(=O)CSc2ncnc3ccccc23)cc1S(=O)(=O)N1CCCCCC1`, in that order: 12.7% and 20.7%.
For `CCCC1=Nc2cc(C(=O)NCCCOCC)ccc2Sc2ccccc21` the same measures were -2.83% and 15.5%.
As to `O=C(c1cc2sccc2n1Cc1ccc(F)cc1)N1CCN(c2nc3ccccc3s2)CC1`, the inhibition is 6.21% in assay [1] and 36.9% in assay [2].
As to `CCCCC(=O)Nc1ccc(C)c(S(=O)(=O)N2CCCCCC2)c1`, the figures for the inhibition in assay [1] and in assay [2] were -13.7% and 18.4%, respectively.
With `Nc1ccc(OC(=O)Nc2ccc(O)cc2)cc1`, the inhibition is 31.8% in assay [1] and 73.7% (active) in assay [2].
For `CC1CCCC(C)N1C(=O)c1cccc2c1-c1ccccc1/C2=N/O` (centres undefined), in that order: -10.5% and 8.15%.
For `CC(C)c1ccc(/C=C/C(=O)N2CCCCCC2)cc1` the same measures were -73.2% and -26%.
For `CCn1nc(C)cc1-c1nnc(Sc2ncc([N+](=O)[O-])s2)n1C`, the inhibition in assay [1] is 85.2% (active); in assay [2], 93.9% (active).
For `CC(=O)Nc1ccc(NC(=O)c2cc(=O)c3ccccc3o2)cc1`, in that order: -12.5% and -8.33%.
